Measured values taken from paper PMC4336329 (PLoS ONE, 2015).
In all, about 310,000 compounds went through this assay and about 14,000 (4.5%) showed an effect of 50% or more. The effect is printed as a negative number. Only a selection was taken, and strong results are over-represented in it overall.

What follows are compounds tested against human ether-à-go-go-related gene (hERG) potassium channel (human, UniProt Q12809) (assay: primary screen, population patch clamp on CHO cells stably expressing hERG; higher = less effect of the substance).
Sequence of human ether-à-go-go-related gene (hERG) potassium channel (Q12809 whole entry, looked up): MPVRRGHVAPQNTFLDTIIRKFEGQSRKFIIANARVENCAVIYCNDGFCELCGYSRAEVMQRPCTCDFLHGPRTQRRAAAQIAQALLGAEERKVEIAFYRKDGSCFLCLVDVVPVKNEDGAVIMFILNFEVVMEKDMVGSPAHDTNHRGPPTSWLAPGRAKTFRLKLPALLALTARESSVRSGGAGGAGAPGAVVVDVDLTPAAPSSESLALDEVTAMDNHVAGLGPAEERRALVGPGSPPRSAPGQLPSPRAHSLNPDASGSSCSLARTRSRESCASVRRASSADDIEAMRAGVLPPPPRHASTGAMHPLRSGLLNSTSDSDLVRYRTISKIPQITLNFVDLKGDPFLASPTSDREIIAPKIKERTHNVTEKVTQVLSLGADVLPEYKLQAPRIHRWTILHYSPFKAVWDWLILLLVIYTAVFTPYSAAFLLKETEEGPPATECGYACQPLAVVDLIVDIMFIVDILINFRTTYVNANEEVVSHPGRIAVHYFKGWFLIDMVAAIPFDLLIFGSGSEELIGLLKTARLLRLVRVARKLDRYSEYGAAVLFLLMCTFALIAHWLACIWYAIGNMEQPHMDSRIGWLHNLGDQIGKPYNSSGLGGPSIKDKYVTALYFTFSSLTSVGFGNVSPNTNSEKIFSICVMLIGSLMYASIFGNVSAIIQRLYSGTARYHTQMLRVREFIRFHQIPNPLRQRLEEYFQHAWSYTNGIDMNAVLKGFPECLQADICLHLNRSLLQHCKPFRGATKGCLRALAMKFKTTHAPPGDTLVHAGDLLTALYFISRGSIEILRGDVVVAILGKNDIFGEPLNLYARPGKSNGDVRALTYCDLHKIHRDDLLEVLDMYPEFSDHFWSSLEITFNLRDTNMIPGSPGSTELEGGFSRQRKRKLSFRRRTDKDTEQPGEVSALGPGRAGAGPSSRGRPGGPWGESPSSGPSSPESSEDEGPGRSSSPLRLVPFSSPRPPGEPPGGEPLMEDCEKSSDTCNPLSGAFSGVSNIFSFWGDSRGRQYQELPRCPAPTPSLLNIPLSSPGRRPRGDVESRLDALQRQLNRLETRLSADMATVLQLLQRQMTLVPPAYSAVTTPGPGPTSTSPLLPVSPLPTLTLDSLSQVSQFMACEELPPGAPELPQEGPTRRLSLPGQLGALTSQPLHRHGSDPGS
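Also: peak tail current of the secondary pulse compared with the same well before compound.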

SMILES	hERG current change (%, negative = inhibition) at 10uM
CN(Cc1nc(-c2cccc(Cl)c2)no1)C1CCOCC1	-22.7%
CSc1nc([O-])cc(=O)n1-c1ccc(F)cc1.[K+]	2.86%
O=C(NCCc1ccc(Cl)cc1)C1CCN(S(=O)(=O)N2CCCC2)CC1	-52.3%
O=C(/C=C/c1ccc(Cl)cc1Cl)N1CCN(c2ccc([N+](=O)[O-])c(N3CCOCC3)c2)CC1	-34.5%
O=C(c1ccco1)N1CCN(C(=S)Nc2ccc(F)cc2)CC1	-2.5%
O=C(OCc1c(F)cccc1Cl)c1cnc2ccccc2n1	17.6%
COc1cc2ccccc2cc1C(=O)N(CCN(C)C)c1nc2c(C)cccc2s1.Cl	19.2%
Cc1ccc2oc(C(=O)Nc3cc(C)on3)c(C)c2c1	-1.98%
O=C(c1ccco1)N1CCN(C(=S)NCc2ccc(F)cc2)CC1	-53.1%
Cc1cc(C)n(CCc2nc(-c3cccs3)cs2)n1	3.48%
CCOCCCNC(=O)c1cn(CC)c2ccc(S(=O)(=O)N(C)C3CCCCC3)cc2c1=O	-55.7%
COC(=O)Cn1cc(C(=O)C2CC2)c2ccccc21	2.2%
COc1ccc2c(=O)c3c(=O)n(Cc4ccco4)c(-c4ccccc4)nc3oc2c1	-32.2%
Cc1cc2c(c(N)n1)c(=O)oc1ccccc12	13.9%
CS(=O)(=O)c1ccc(-c2cccc(NC(=O)COc3ccc(Cl)cc3)c2)nn1	6.7%
N#Cc1ccsc1NC(=O)c1ccc(Cl)c([N+](=O)[O-])c1	21%
CCOC(=O)C1CCC(CNCc2ccc(Cl)cc2)CC1 (centres unmarked)	-69.2%
Cc1cc(O)c(CN2CCN(c3ccccc3)CC2)cc1C	3.98%
Cc1ccc(-c2nc3cnccn3c2Nc2ccc3c(c2)OCO3)o1	-52.7%
CC(C)c1ccc(OCC(=O)N2CCN(C(=O)c3ccco3)CC2)cc1	-49.1%
Cc1nn(Cc2ccccc2)c(C)c1C(=O)O	-19.1%
CCCCCCOC(=O)C(C#N)c1nc2ccccc2nc1N1CCN(CC)CC1 (centres unmarked)	-70.2%
O=S(=O)(c1ccccc1)N1CCC(O)(CN2CCN(c3ccccc3)CC2)CC1	12.2%
COc1ccccc1NC(=O)c1cc(S(=O)(=O)N2CCC3(CC2)OCCO3)ccc1F	-4.73%

SMILES	hERG current change (%, negative = inhibition) at 10uM
COc1ccc(C(=O)NC2CCN(CC(=O)NCc3cccc(OC)c3)CC2)cc1	-19.9%
Cc1ccccc1-c1nc(CS(=O)CC(=O)NCc2ccccc2)c(C)o1 (centres unmarked)	-21%
COc1ccccc1NC(=O)C(C)N1CCN(C/C=C/c2ccccc2)CC1 (centres unmarked)	-74.5%
Oc1ccc(-c2csc(NCc3ccco3)n2)cc1	-10.2%
CCOc1ccc(C(=O)NC(C(=O)NCCc2ccc(S(N)(=O)=O)cc2)C(C)C)cc1 (centres unmarked)	13.4%
Cc1cc(C)cc(NC(=O)CSc2nnc(-c3cc(C)[nH]n3)n2N)c1	12.5%
NC(=O)C1CCN(c2cc(Cl)ccc2[N+](=O)[O-])CC1	3.89%
CCN(CC)S(=O)(=O)c1ccc(N2CCOCC2)c(NC(=O)c2ccc(NC(C)=O)cc2)c1	-0.15%
CCOc1ccc(C2=Nn3c(nnc3-c3ccccc3OC)SC2)cc1	-63.4%
CCOC(=O)C1(Cc2ccccc2)CCN(Cc2csc(C(C)=O)c2)CC1	-24.2%
O=C(NCCCN1CCCCC1)C1(S(=O)(=O)c2ccc(Cl)cc2)CC1	-32.3%
Cl.Fc1ccc(C(OCCN2CCCC2)c2ccc(Br)cc2)cc1 (centres unmarked)	-75.8%
COc1cc(CCC(=O)N2CCN(c3ccc(N4CCOCC4)nn3)CC2)cc(OC)c1OC	-9.65%
CC(C)CN(C(=O)COc1ccc(Br)cc1C=O)C1CCS(=O)(=O)C1 (centres unmarked)	-25.4%
CCCCCCn1c(CN2CCN(C)CC2)nc2c1c(=O)n(C)c(=O)n2C	-80.9%
CCc1ccc(N(CC)c2ncnc3nc[nH]c23)cc1	-4.89%
Cc1cccc(/C=C2\CS/C(=C\c3cccc(C)c3)C2=O)c1	0.505%
O=C(Nc1ccccc1Cl)Oc1ccc(Cl)cc1Cl	12.8%
Cl.OCCN1CCN(CC(O)COCC2COc3ccccc3O2)CC1 (centres unmarked)	33.4%
Cc1ccc(-c2noc(CCC(=O)Nc3ccc4c(c3)OCO4)n2)cc1	3.68%
CCN1CCN(c2ccc([N+](=O)[O-])cc2C(=O)OC)CC1	-63.7%
CCc1n[nH]c(=S)n1/N=C/c1ccc(NC(C)=O)cc1	13%
Cc1cc(C)c2c3c(sc2n1)C(=O)N(c1ccccc1C)CC(=O)N3	14.6%
